# Screening results as filed in PubChem BioAssay.
# Only some compounds are listed: those with a hit (about 2.2% of all), similar ones and a draw of the others.
# TWEAK-Fn14 inh = inhibitors of TWEAK-Fn14 signaling, primary screen, luciferase reporter cells, uHTS; AID 1159606, 2016; TWEAK-stimulated Fn14 reporter cells, luciferase luminescence, 8 h; 360,000 compounds, 2% hits; inhibition, % at 10 µM; in the data active = inhibition above about 50%
# LGR2 antag = inhibitors of bursicon-induced LGR2 CRE-luciferase signal, primary screen, cell-based, HEK293, CRE-luciferase reporter, bursicon stimulation; Drosophila bursicon receptor LGR2 (rickets); bursicon-stimulated, 4 h; inhibition, % at 9.99 µM; 380,000 compounds, 0.35% hits;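 active = drop in luminescence signal, shown as inhibition above about 50% in the replicate tests, limit read from the data, passing the limit was not always enough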;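 also: agonist challenge used bursicon conditioned medium at about half maximal strength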
# TROY signal inh = inhibitors of TROY-driven NF-kB signaling, primary screen, Q293 LMP1-TROYcd cells, NF-kB luciferase, uHTS. Q293 LMP1-TROYcd NF-kB luciferase reporter, 4 h. inhibition, % at 10 µM. 360,000 compounds, 0.98% hits;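 active = compounds whose plate-normalised and pattern-corrected inhibition of the luciferase reporter signal at the single screening dose is 50% or more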
# HSP90 inh = HSP90 inhibitors, primary screen, cell lysate, luminescence; Heat shock protein HSP 90 (rabbit reticulocyte lysate; luciferase refolding); Rabbit reticulocyte lysate, luciferase refolding luminescence, 3 h; inhibition, % at 5.6 µM; 290,000 compounds, 0.91% hits;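 active = inhibition above the screen-wide mean plus 3 SD, computed separately per campaign, cut at about 16% in these data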;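 also: 0% = DMSO wells and 100% = 60 µM geldanamycin wells; inhibitors lower the luminescence because luciferase stays unfolded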
# HSP90 confirm = HSP90 inhibitors, confirmation, cell lysate, luminescence. shares compounds with HSP90 inh. rabbit reticulocyte lysate, luciferase refolding luminescence, 3 h. inhibition, % at 5.9 µM. 2,300 compounds, 64% hits. AID 1846, 2009; in the data active = inhibition above about 18%;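 also: 0% = vehicle wells and 100% = reference inhibitor wells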
# luciferase ctr = firefly luciferase inhibitors, HSP90 counter-screen, confirmation, artefact control for HSP90 inhibitor project, biochemical, luminescence, triplicate. shares compounds with HSP90 inh. purified native firefly luciferase. inhibition, % at 5.9 µM. 2,300 compounds, 48% hits;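 active = inhibition above the mean inhibition of all tested sample wells plus 3 SD, cut at about 10% in these data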;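 also: 0% = DMSO with luciferase and 100% = wells lacking luciferase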
# Target sequence (P08659 whole entry, looked up): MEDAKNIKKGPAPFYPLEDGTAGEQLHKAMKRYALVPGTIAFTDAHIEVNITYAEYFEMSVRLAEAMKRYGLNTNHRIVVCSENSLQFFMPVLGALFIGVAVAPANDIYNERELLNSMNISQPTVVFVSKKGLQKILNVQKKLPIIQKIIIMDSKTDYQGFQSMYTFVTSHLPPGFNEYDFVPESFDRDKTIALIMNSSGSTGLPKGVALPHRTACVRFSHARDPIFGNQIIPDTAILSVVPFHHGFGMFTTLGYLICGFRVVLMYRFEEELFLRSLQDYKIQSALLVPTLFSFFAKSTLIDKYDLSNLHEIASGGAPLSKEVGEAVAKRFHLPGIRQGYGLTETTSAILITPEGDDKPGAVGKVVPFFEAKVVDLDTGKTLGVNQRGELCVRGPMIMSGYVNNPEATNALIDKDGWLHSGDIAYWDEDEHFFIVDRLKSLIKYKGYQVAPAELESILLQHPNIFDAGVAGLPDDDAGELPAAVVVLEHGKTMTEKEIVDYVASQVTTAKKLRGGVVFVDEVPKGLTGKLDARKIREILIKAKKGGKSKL
# Numbers without * were called inactive; u = inconclusive; x = not tested or not shown.
SMILES,TWEAK-Fn14 inh,LGR2 antag,TROY signal inh,HSP90 inh,HSP90 confirm,luciferase ctr
N/C(=N\OC(=O)c1cccc(Br)c1)c1ccccn1,86*,77*,66*,42*,26*,74*
COc1cc(CC(=O)N2CCc3ccccc32)cc(OC)c1OC,10,x,15,-1,x,x
COc1ccc(/C=N/Nc2nc3ccccc3s2)cc1O,74*,86*,60*,22*,55*,49*
O=C(N/C(=C\c1cccs1)C(=O)N1CCCCCC1)c1ccccc1,-22,-10,1,31*,-1,-20
CCc1ccc(C2=NN(C(=O)OC)C(O)(C(F)(F)F)C2)cc1 (stereo not given),30,-19,23,40*,64*,49*
Cc1noc(C)c1NC(=O)Nc1ccc2c(c1)CC(=O)N([C@H](C)CO)C[C@H](C)[C@H](CN(C)S(=O)(=O)c1ccc(Cl)cc1)O2,x,-12,x,x,x,x
O=C(Nc1nnc([C@H]2C[C@H](O)[C@@H](CO)O2)s1)c1cccc(C(F)(F)F)c1,5,x,-1,x,x,x
COc1ccc(-n2c(C)cc(/C=N/Nc3nnc(C)n3N)c2C)cc1,-6,3,6,75*,-5,-7
CCC(=O)Nc1ccc2c(c1)C(=O)N(C)[C@H]1CC[C@@H](CC(=O)NCc3ccccc3)O[C@H]1CO2,x,1,x,x,x,x
C=CCN(CC=C)C(=S)Nc1ccc2nsnc2c1,5,-66,-18,31*,-1,-13
COc1ccc(C(=O)/C=C/c2ccc(OC)c(COc3ccc(F)cc3)c2)cc1,-4,-14,-43,24*,21*,-12
COc1ccc(CCC(=O)OCC(=O)c2c(N)n(CC(C)C)c(=O)n(C)c2=O)cc1,1,1,35,18*,6,3
COc1ccc2cc(-c3cc(C(=O)O)c4ccccc4n3)ccc2c1,75*,x,25,28*,64*,38*
NS(=O)(=O)c1ccc(CCNC(=O)CNC(=O)c2ccc(F)cc2)cc1,7,-9,12,0,x,x
Cn1c2ccccc2c(=O)c2ccc(C#CC3(N)CCCCC3)cc21,34,5,62*,34*,30*,9
CCOC(=O)c1cc(-c2ccccc2)sc1NC(=O)C(C)C,-1,x,-3,0,x,x
CCCN1[C@H](C(=O)N[C@@H](C)c2ccccc2)[C@@H](CO)[C@@H]2Cn3c(cccc3=O)[C@@H]21,x,11,x,x,x,x
Cc1ccc(S(=O)(=O)NCC[C@H]2CC[C@H](NS(=O)(=O)c3ccccc3Cl)[C@@H](CO)O2)cc1,x,8,x,x,x,x
C=COC(=O)CSc1nc(-c2cccs2)ccc1C#N,-36,-96,-53,33*,-3,-13
COc1ccc(C(=O)Nc2nc3ccccc3s2)cc1,98*,49,49,37*,73*,67*
Cc1ccc(-c2csc(Nc3ccccn3)n2)cc1,82*,81*,31,19*,26*,17*
CCS(=O)(=O)N1CCN(C(=O)c2ccco2)CC1,7,6,-15,-3,x,x
O=C(NC12CC3CC(CC(C3)C1)C2)c1ccc(-c2ccccc2Cl)o1,64*,-5,x,26*,38*,30*
Cn1c(SCC(=O)Nc2nc3ccccc3s2)nnc1-c1ccccc1,-3,x,-9,-2,x,x
COc1ccc(C(=O)Nc2nc3ccccc3[nH]2)cc1,89*,90*,69*,74*,86*,80*
SMILES,TWEAK-Fn14 inh,LGR2 antag,TROY signal inh,HSP90 inh,HSP90 confirm,luciferase ctr
CN(C)c1cccc(C(=O)Nc2nc3ccccc3[nH]2)c1,61*,u,2,25*,56*,39*
CO[C@@H]1CC[C@H]2CCOc3c(C#N)cccc3C(=O)N(C)[C@@H](C)C(=O)N(C)C[C@H]1O2,x,-5,x,x,x,x
Cc1cccc(C(=O)O/N=C(\N)c2ccc(Cl)cc2)c1,8,-17,-21,-6,x,x
COc1ccc(N(C)C(=O)Nc2ccc3nsnc3c2)cc1,8,-24,20,21*,0,-12
Cc1onc(-c2cccc(Cl)c2Cl)c1C(=O)O/N=C(\N)c1ccc([N+](=O)[O-])o1,-35,28,-8,33*,-4,-7
CC(C)CC1C(C#N)=C(N)Oc2n[nH]c(-c3cccs3)c21 (stereo not given),12,x,-23,18*,-7,1
C[C@@H]1CN([C@@H](C)CO)C(=O)c2cc(NC(=O)c3ccncc3)ccc2O[C@@H](C)CCCCO[C@H]1CN(C)Cc1ccc(C(=O)O)cc1,x,12,x,x,x,x
CC=Cc1ccc2n(c1=O)C[C@H]1N[C@@H]2[C@@H](C(=O)NCCc2ccccc2)[C@@H]1CO (mixture of isomers),x,-9,x,x,x,x
COc1cccc(-c2cc(C(=O)N3CCOCC3)no2)c1,-46,-22,-16,18*,19*,-4
S=C(Nc1ccccc1Cl)Nc1ccc(Cl)cc1Cl,7,-17,5,-3,x,x
Cc1ccc(NC(=O)c2ccc(OCC3CCCO3)cc2)nc1 (stereo not given),24,-27,-25,x,x,x
O=C(O)c1ccc(NC(=O)c2ccc(Cl)cc2)c(NC(=O)c2ccc(Cl)cc2)c1,-16,-5,-5,-7,x,x
CC(=O)N(C)C[C@H]1Oc2cc(-c3cccnc3)ccc2S(=O)(=O)N([C@H](C)CO)C[C@H]1C,x,5,x,x,x,x
CCNC(=O)OCCC12CC3CC(CC(C3)C1)C2,-16,-15,-21,1,x,x
Cc1ccc(/C=N/NC(=O)c2ccccn2)s1,51*,u,5,18*,31*,19*
CCN(CC)c1ccc(/C=C(\C#N)c2ccccn2)cc1,77*,x,71*,21*,70*,60*
Cc1ccc(SCC(=O)OCC(=O)N(CCC#N)c2ccccc2)cc1C,-4,21,8,x,x,x
O=C(O)c1cccc(-c2nnn(Cc3ccccc3)n2)c1,-13,x,-54,29*,35*,41*
O=C(C[C@H]1C[C@@H]2c3cc(NC(=O)Nc4ccccc4F)ccc3O[C@@H]2[C@@H](CO)O1)NCc1ccccn1,x,-31,x,x,x,x
O=C(O)CCCCCn1c(SCC(=O)N2CCCC2)nc2ccsc2c1=O,7,7,-5,64*,5,-4
COc1ccc(NC(=O)Nc2ccc3c(c2)C(=O)N([C@H](C)CO)C[C@@H](C)[C@H](CN(C)S(=O)(=O)c2ccc(Cl)cc2)OCCCC[C@H](C)O3)cc1,x,-3,x,x,x,x
